The source of these data is ChEMBL document CHEMBL4513216, “Probing the Open Global Health Chemical Diversity Library for Multistage-Active Starting Points for Next-Generation Antimalarials” (ACS Infect Dis, 2020).

About 2,700 (4%) of roughly 68,000 compounds showed an effect of 50% or more. The full list was thinned out, with strong results kept by preference.

In this test the test system is Plasmodium berghei. As to the kind of experiment: Screen against P. berghei liver stage (PbLuc), transformed with Luciferase, at 2uM. In kind it is functional, HepG2. The settings on record: tested at 2 uM.
Regarding `O=C1NCCCCC1NC(=O)C1(c2ccccc2)CCOCC1` (configuration not stated), the INHIBITION is given as -20.35%.

`CCOCC(O)CN1CCN(C(=O)c2ccncc2)CC1` (configuration not stated): the INHIBITION was 69.01%.

For `CC(=O)N1CCc2[nH]cnc2C12CCN(C(=O)Cc1ccccn1)CC2`, the INHIBITION is on record as 39.58%.

Consider `N#Cc1ccc(NCc2cccc(OCC3CCCO3)c2)nc1` (configuration not stated), for which the INHIBITION stood at 42.35%.

On to `Cc1ccn(CCC(=O)NCc2ccc(C)o2)n1`, for which the INHIBITION turned out to be 19.49%.

As for `COCCc1noc(CNC(C)(CO)C2CCCCC2)n1` (configuration not stated), the INHIBITION turned out to be 65.79%.

`CNC(=O)Cc1ccccc1NC(=O)C1CCN(C2CCCCC2)C1` (configuration not stated): the INHIBITION worked out at -0.39%.

As to `N#Cc1cccc(C(=O)NC2CCc3c(ccc(=O)n3CC3CC3)C2)c1` (configuration not stated), the INHIBITION is -7.45%.

Turning to `CC(C)CC(=O)NS(=O)(=O)c1ccc2c(c1)OCCCO2`, the INHIBITION was found to be -32.2%.

With `CN(Cc1ccc(F)cc1)CC1(O)CCN(C(=O)c2cccs2)C1` (configuration not stated), the INHIBITION came to -27.04%.

For the molecule `NC(=O)C1CCN(C(=O)NCc2ccc3c(c2)OCCO3)CC1`, the INHIBITION was determined as 42.17%.

Take `CCOc1ncccc1CNS(=O)(=O)c1ccc2c(c1)CCCC(=O)N2`: the INHIBITION was 20.35%.

Consider `CC(C)c1nc(O)c2nnn(C[C@H]3CCCN(Cc4cccs4)C3)c2n1`, for which the INHIBITION is listed as 4.91%.

With `Cc1ccc(NC2CCN(C(=O)CC3CCCO3)CC2)nn1` (configuration not stated), the INHIBITION is recorded as -3.38%.

Consider `COc1ccc(C(=O)N2CCCC(n3nc(C)nc3C)C2)c(OC)c1` (configuration not stated), for which the INHIBITION was -42.39%.

Regarding `Cc1cc(C)c(CNC(=O)NCc2ccncc2)c(=O)[nH]1`, the INHIBITION was 26.76%.

With `Cc1cc(C(F)(F)F)nc(CNC(=O)C2CCCCCN2C)n1` (configuration not stated), the INHIBITION is given as 20.77%.

For `O=C(N1CCOCC1)N1CCc2ncc(CN3CCCCC3)n2CC1`, the INHIBITION is 56.25%.

Consider `O=C(Cn1ccnc1)N(CCO)CCSc1ccc(Cl)cc1`, for which the INHIBITION amounted to 56.21%.

Regarding `CCS(=O)(=O)c1ncc(CN(C)Cc2ccccc2OC)n1CCOC`, the INHIBITION is 60.74%.

`CC(O)CN1CCN(C(=O)c2cnn(-c3ccccc3F)c2)CC1` (configuration not stated): the INHIBITION was determined as -7.05%.

For `CCCc1nnc(NC(=O)N2CCCC(NC(C)=O)C2)s1` (configuration not stated), the INHIBITION turned out to be 52.08%.

`CC(C)(C)C(=O)NCCC(=O)NC(C)(C)c1ccc2c(c1)OCCO2`: the INHIBITION is reported as -93.39%.

For `CC(C(=O)N(C)C)N1CCCN(C(=O)Oc2ccccc2)CC1` (configuration not stated), the INHIBITION amounted to 10.43%.

For the molecule `COc1ccc(C)cc1CN(Cc1ncc(C)o1)C1CCN(C)C1` (configuration not stated), the INHIBITION is -5.79%.

In the case of `CCN(CC)[C@@H]1CN(Cc2nccn2C)[C@@H]2CCCO[C@H]12`, the INHIBITION was found to be -3.53%.

For `CCN(CC)C1CCN(C(=O)NCc2nncn2CC)CC1`, the INHIBITION is 55.52%.

For the molecule `O=C(Nc1cn[nH]c1)c1ccc(O)nc1`, the INHIBITION was 45.75%.

For the molecule `COc1ccccc1C(=O)N1Cc2cc(C)ccc2OCC1CN(C)C` (configuration not stated), the INHIBITION is on record as -71.28%.

Regarding `CC(=O)N1CCC(c2nn(C)c(=O)n2-c2ccccc2)CC1`, the INHIBITION came out at 64.06%.

For `Cc1cc(C)n(CC2CN(CC(=O)N3CCC3)CCO2)n1` (configuration not stated), the INHIBITION is -9.17%.

As to `Cc1noc(C2CCN(C(=O)c3ccc(C(F)(F)F)nc3)CC2)n1`, the INHIBITION is given as 5.05%.

For `CC(C)c1cc(C2CCCN2C(=O)c2cn3ccsc3n2)no1` (configuration not stated), the INHIBITION worked out at -46.68%.

For `c1ncc(-c2cn(CCSc3cnn[nH]3)nn2)cn1`, the INHIBITION is listed as 70.58%.

`COCC(=O)N1CCC2(C1)c1ccccc1S(=O)(=O)N2CC1CC1` (configuration not stated): the INHIBITION was -11.81%.

On to `Nc1nc(NCCO)cc(N2CCc3c([nH]c4ccccc34)C2)n1`, for which the INHIBITION was determined as -14.75%.

For `O=C(c1ccco1)N1C[C@@H]2OCCN(c3ncccn3)[C@@H]2C1`, the INHIBITION was 41.73%.

On to `CC(C)NC(=O)[C@@H]1C[C@H](N)CN1C(=O)c1cc2c([nH]c1=O)CCCC2`, for which the INHIBITION was -34.26%.

On to `Cc1noc(-c2ccnc(Oc3ccc(CN4CCCC4)cc3C)c2)n1`, for which the INHIBITION is reported as 27.72%.

As for `COc1cccc(CC(=O)N2CC[C@@H]3[C@H](CC2)N(C)CCS3(=O)=O)c1`, the INHIBITION was determined as 4.38%.

On to `O=C(NCC1CCOC1)c1cc(-c2ccc(F)cc2)[nH]n1` (configuration not stated), for which the INHIBITION was -22.69%.

As for `CN(C)c1nc2c(c(N3CCC4(CCCNC4=O)C3)n1)CCCC2` (configuration not stated), the INHIBITION was 42.17%.

Take `c1ccc2sc(CN3CCOC(Cn4cccn4)C3)nc2c1` (configuration not stated): the INHIBITION stood at -88.54%.

For the molecule `O=C(Nc1ccccc1)N1CCN(Cc2noc(C3CC3)n2)CC1`, the INHIBITION stood at 31.7%.

With `CCCS(=O)(=O)NC(=O)c1ccc(Br)o1`, the INHIBITION turned out to be 56.8%.

For the molecule `O=C1N(CC2CCCC2)CCC12CCN(c1ncc(F)cn1)CC2`, the INHIBITION is on record as 61.15%.

For the molecule `Cc1ncsc1CCN(C)C(=O)CN1CCCCCC1=O`, the INHIBITION is on record as 24.36%.

Take `Cc1nn(C)c(C)c1C(=O)NCc1ccnc(OCC(F)(F)F)c1`: the INHIBITION is 11.09%.

With `CC1c2ncc(CNC(=O)C3CC3)n2CCN1CC1CCC1` (configuration not stated), the INHIBITION is reported as 35.07%.

For the molecule `O=C(O)c1cc(S(=O)(=O)Nc2ccc(F)cc2F)cc2c1OCCO2`, the INHIBITION amounted to -29.54%.

With `Cc1ccccc1[C@@H]1CN(CCCS(=O)(=O)N(C)C)C[C@H]1C(=O)O`, the INHIBITION is reported as 52.3%.

For the molecule `O=C(COCC1CC1)Nc1ncccc1O`, the INHIBITION was determined as 25.23%.
